Results as given in PubChem BioAssay.
The source made the active and inactive calls. Rule as the data show it, unless noted: active = inhibition above about 25%; inactive = the rest.

biological target: Nuclear receptor coactivator 1 (Homo sapiens) (UniProt Q15788); assay: NCOA1 GAL4-fusion reporter inhibition – cell-based, luminescence, quadruplicate, confirmation (AID 588820;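 active = mean inhibition above 46.68%, the untreated control wells mean plus 3 SD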;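 also: 0% = DMSO wells and 100% = gossypol 36 µM treated wells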); conditions: HEK293 GAL4-SRC1 luciferase reporter, at 3.6 µM, active compounds read high
Sequence (Q15788 whole entry, looked up, the tested form may be a part): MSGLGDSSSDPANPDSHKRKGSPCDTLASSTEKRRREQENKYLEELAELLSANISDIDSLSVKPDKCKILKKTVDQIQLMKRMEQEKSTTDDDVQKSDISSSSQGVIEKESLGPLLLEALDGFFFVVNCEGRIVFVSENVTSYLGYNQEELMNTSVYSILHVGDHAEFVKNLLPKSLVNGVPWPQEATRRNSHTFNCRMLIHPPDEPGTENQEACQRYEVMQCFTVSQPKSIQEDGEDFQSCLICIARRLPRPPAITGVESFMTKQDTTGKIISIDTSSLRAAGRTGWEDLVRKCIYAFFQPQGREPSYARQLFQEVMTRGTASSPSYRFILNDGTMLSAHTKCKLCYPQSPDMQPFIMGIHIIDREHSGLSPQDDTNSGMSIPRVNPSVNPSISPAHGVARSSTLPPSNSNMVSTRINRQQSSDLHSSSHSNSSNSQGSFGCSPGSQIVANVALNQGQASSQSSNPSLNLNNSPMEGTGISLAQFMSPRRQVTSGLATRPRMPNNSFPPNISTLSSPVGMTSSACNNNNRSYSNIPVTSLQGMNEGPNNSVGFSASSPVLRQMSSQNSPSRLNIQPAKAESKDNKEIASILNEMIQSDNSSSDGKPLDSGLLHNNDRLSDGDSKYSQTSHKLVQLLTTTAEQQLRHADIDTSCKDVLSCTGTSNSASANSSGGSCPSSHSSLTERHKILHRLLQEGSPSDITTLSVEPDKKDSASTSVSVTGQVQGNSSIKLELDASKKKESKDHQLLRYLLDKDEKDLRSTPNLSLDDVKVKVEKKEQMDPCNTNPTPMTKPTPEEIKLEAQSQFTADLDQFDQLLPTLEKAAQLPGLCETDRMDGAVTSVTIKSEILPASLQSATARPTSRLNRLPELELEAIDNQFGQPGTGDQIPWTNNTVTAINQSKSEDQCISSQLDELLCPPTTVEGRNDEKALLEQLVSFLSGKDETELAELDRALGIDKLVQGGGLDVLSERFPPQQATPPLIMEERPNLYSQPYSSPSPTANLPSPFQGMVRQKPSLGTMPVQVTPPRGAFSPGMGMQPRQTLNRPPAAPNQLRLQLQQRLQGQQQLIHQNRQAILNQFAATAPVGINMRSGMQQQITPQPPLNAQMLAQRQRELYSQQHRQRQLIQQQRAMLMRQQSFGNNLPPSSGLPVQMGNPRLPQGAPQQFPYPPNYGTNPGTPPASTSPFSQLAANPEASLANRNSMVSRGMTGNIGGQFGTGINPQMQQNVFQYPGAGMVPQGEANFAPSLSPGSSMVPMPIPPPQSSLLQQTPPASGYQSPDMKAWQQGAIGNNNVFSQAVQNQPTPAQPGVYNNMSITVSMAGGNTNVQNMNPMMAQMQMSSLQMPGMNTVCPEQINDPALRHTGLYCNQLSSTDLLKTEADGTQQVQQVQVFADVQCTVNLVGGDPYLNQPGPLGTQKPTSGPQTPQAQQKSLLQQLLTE

| Compound | inhibition |
| --- | --- |
| C=CCNc1ncnc2ccc(Br)cc12 | 30.3% (inactive) |
| Cc1ccc(-c2nnc(SCC(=O)Nc3ccccc3F)o2)cc1 | -8.02% (inactive) |
| O=C1C=C(NCCc2cc(Br)c(O)c(Br)c2)C(=O)c2ncccc21 | -170% (inactive) |
| Cn1nnnc1Sc1ncnc2scc(-c3ccc4c(c3)OCO4)c12 | 0.44% (inactive) |
| OC[C@@H]1CN(Cc2ccncc2)C[C@H](n2cnc3c(N4CCN(c5ccccc5)CC4)ncnc32)O1 | 2.2% (inactive) |
| c1ccc2c(-c3cccc4nccn34)cncc2c1 | 33.6% (inactive) |
| O=C(Nc1cccc2c1CCCC2)c1cc([N+](=O)[O-])ccc1Cl | 19% (inactive) |
| CCn1ccnc1CN(C)Cc1cn[nH]c1-c1ccc(F)cc1F | 30.6% (inactive) |
| c1cn(-c2ncnc3sc4c(c23)CCCC4)cn1 | 11.4% (inactive) |
| O=C(Nc1ccc(N2CCN(C(=O)c3ccco3)CC2)c(Cl)c1)c1cc2ccccc2o1 | -30.1% (inactive) |
| O=C(Nc1ccc2c(c1)OCCO2)c1[nH]c(C(F)(F)F)nc1-c1ccccc1 | -3.74% (inactive) |
| CC(=O)Nc1ccc(OCC(=O)Nc2ccc(Cl)c(S(=O)(=O)N3CCOCC3)c2)cc1 | -7.7% (inactive) |
| Cc1cc(NC(=O)Cc2ccccc2)c2ccccc2n1 | 11.1% (inactive) |
| CNc1cncc(-c2ccc(NS(C)(=O)=O)cc2)n1 | 20.8% (inactive) |
| Cc1ccc(-c2cc(C(=O)NCCCN3CCOCC3)no2)cc1 | 8.12% (inactive) |
| Cc1sc2ncnc(N3CCC(C(=O)N(C)CC(=O)Nc4cccc(F)c4)CC3)c2c1C | 33.5% (inactive) |
| CCOC(=O)c1c(C)cc2c(CO)n[nH]c(=O)c2c1C | 11.6% (inactive) |
| Cc1sc2ncnc(NC3CCN(Cc4ccccc4)CC3)c2c1C | -6.93% (inactive) |
| Cc1cc(Nc2cccc(Cl)c2)nc(NCc2ccccc2)n1 | -6.91% (inactive) |
| COc1ccccc1NS(=O)(=O)c1cccc(NC(=O)c2cncc(Br)c2)c1 | 20% (inactive) |

system: not listed separately; assay: repression of VP16-driven luciferase reporter – cell-based, luminescence, high throughput, counter-screen for SRC1 inhibitor project (AID 588824); conditions: cell-based VP16 transactivation luciferase luminescence; at 3.6 µM; active compounds read high

| Compound | inhibition |
| --- | --- |
| C=CCNc1ncnc2ccc(Br)cc12 | 21% (inactive) |
| Cc1ccc(-c2nnc(SCC(=O)Nc3ccccc3F)o2)cc1 | 26.2% (active) |
| O=C1C=C(NCCc2cc(Br)c(O)c(Br)c2)C(=O)c2ncccc21 | 14.2% (inactive) |
| Cn1nnnc1Sc1ncnc2scc(-c3ccc4c(c3)OCO4)c12 | 3.16% (inactive) |
| OC[C@@H]1CN(Cc2ccncc2)C[C@H](n2cnc3c(N4CCN(c5ccccc5)CC4)ncnc32)O1 | 37.8% (active) |
| c1ccc2c(-c3cccc4nccn34)cncc2c1 | 30.7% (active) |
| O=C(Nc1cccc2c1CCCC2)c1cc([N+](=O)[O-])ccc1Cl | 25% (inactive) |
| CCn1ccnc1CN(C)Cc1cn[nH]c1-c1ccc(F)cc1F | 15.7% (inactive) |
| c1cn(-c2ncnc3sc4c(c23)CCCC4)cn1 | 7.19% (inactive) |
| O=C(Nc1ccc(N2CCN(C(=O)c3ccco3)CC2)c(Cl)c1)c1cc2ccccc2o1 | 6.89% (inactive) |
| O=C(Nc1ccc2c(c1)OCCO2)c1[nH]c(C(F)(F)F)nc1-c1ccccc1 | -15.6% (inactive) |
| CC(=O)Nc1ccc(OCC(=O)Nc2ccc(Cl)c(S(=O)(=O)N3CCOCC3)c2)cc1 | 27.7% (active) |
| Cc1cc(NC(=O)Cc2ccccc2)c2ccccc2n1 | 36.5% (active) |
| CNc1cncc(-c2ccc(NS(C)(=O)=O)cc2)n1 | 31% (active) |
| Cc1ccc(-c2cc(C(=O)NCCCN3CCOCC3)no2)cc1 | -4.18% (inactive) |
| CCN(CC)CC(C)(C)C(=O)/C=C/c1ccc(/C=C/C(=O)C(C)(C)CN(CC)CC)cc1 | 84.5% (active) |
| Cc1sc2ncnc(N3CCC(C(=O)N(C)CC(=O)Nc4cccc(F)c4)CC3)c2c1C | 22.7% (inactive) |
| CCOC(=O)c1c(C)cc2c(CO)n[nH]c(=O)c2c1C | 23.1% (inactive) |
| Cc1sc2ncnc(NC3CCN(Cc4ccccc4)CC3)c2c1C | 23.8% (inactive) |
| Cc1cc(Nc2cccc(Cl)c2)nc(NCc2ccccc2)n1 | 12.4% (inactive) |
| COc1ccccc1NS(=O)(=O)c1cccc(NC(=O)c2cncc(Br)c2)c1 | 25.1% (inactive) |
